Assay outcomes: PubChem, National Center for Advancing Translational Sciences (NCATS)
Pf Dd2 growth – Plasmodium falciparum Dd2 growth inhibition; P. falciparum Dd2 growth, SYBR Green, 72 h; 120,000 compounds, 4.3% hits; AID 1347417; Potency, µM (titrated, usually from 28.9 µM), actives largely listed as inhibitors; active means well fitted inhibition curve with a large enough effect; further: nearly all actives have a fitted effect of over 65% in size
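Infected erythrocytes (Dd2, 0.3% parasitemia, 2.5% hematocrit final) are added to compound in RPMI-1640/Albumax II medium, grown 72 h at 37C in low oxygen, then lysed with saponin/Triton-X containing SYBR Green and read by fluorescence.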
Of the large screens only hits and unclear results are named; the others gave an inactive call. This excerpt belongs to a sample that is enriched for hits.

O=C(CCC[C@@H]1[C@H]2CCCN3CCC[C@@H](CN1C(=O)C1CCOCC1)[C@@H]23)NCc1ccccc1	none
O=C(c1ccoc1)N1CCC(n2cc(-c3nc(C4CC4)no3)nn2)C1 (stereo not given)	none
COc1ccc(-c2cc(N3CCN(C(=O)c4cccc(Br)c4)CC3)n[nH]2)cc1	none
Cc1ccc(NC(=O)N2CCC(N3CC4CC(C3)[C@H]3CCCC(=O)N3C4)CC2)cc1F (stereo not given in full)	none
O=C(CCC1CCCN(Cc2ccc3nonc3c2)C1)N1CCOCC1 (stereo not given)	none
Cc1ccccc1CCC1CCCNC1 (stereo not given)	Pf Dd2 growth 11µM
Cc1ccc(C)c(NC(=O)c2cnn(-c3ccc(F)cc3F)c2C2CCNCC2)c1	none
CN1CCCCCCN(S(=O)(=O)c2ccccc2)[C@H]2CCC[C@H]2C1=O	Pf Dd2 growth 3.98µM
COc1ccccc1C(=O)N1CCc2nc(C3CC3)nc(-c3ccc(Cl)cc3)c2C1	Pf Dd2 growth 11.2µM
O=C(CCc1nc2ccccc2s1)N1CCC(c2noc(-c3ccccc3)n2)C1 (stereo not given)	none
Cc1cc(C(=O)N2CCCn3ccnc3C2c2cnn(C)c2)c(C)o1 (stereo not given)	none
O=C1NC(=NC2CCCCC2)C2(CCCN(Cc3ccsc3)C2)N1c1cc(F)cc(F)c1 (stereo not given)	Pf Dd2 growth 7.9µM
Cc1ccc(NC(=O)CC2CCOCC2)cc1C	none
Cc1nn(-c2cccc(Br)c2)c(C)c1[C@@H]1C=C[C@@H](NS(C)(=O)=O)C1	none
CCn1ccc(C(=O)N2CC(Oc3cccc(-c4nc(C)no4)c3)C2)n1	none
COc1cccc(N2C(=O)NC(=NC3CCCC3)C23CCCN(Cc2ccsc2)C3)c1 (stereo not given)	Pf Dd2 growth 8.9µM
O=C(CC1N=C2c3ccccc3N=C(SCc3cccc(F)c3)N2C1=O)NCc1cccs1 (stereo not given)	none
O=C(NCC1CCCO1)N1CC(c2nc(CCOCC3CCCC3)no2)C1 (stereo not given)	none
COc1ccc(-c2nnc(C[C@@H]3C[C@@H](C(C)C)[C@H](CN(C)CCC#N)C=C3C)o2)cc1	Pf Dd2 growth 7.9µM
COCCn1ncc(N2CCC(NC(=O)C(C)C)CC2)cc1=O	none
CCc1noc(-c2cccn3c(CNC(=O)COc4cccc(C)c4)nnc23)n1	none
Cc1cccc(OCC(=O)NCc2nnc3c(-c4nc(C(C)C)no4)cccn23)c1	none
Cc1cc2nc(CO[C@H]3CN(Cc4ccc(C(=O)O)cc4)C[C@H]3F)[nH]c2cc1C	none
COc1ccc(-c2nc(C3CC3)nc3c2CN(C(=O)c2ccccc2F)CC3)cc1	none
CCn1ncc(N2CCC(NC(=O)c3ccc(OC)cc3)CC2)cc1=O	none
Cc1cccc(CNC(=O)Cn2c(-c3cccs3)cc3ccccc32)c1	Pf Dd2 growth 11µM
COc1cc2c(cc1OC)C(CNC(=O)c1ccccc1C)N(C(=O)Nc1cccc(C)c1)CC2 (stereo not given)	none
Cn1c(CO[C@H]2CN(C(=O)c3ccno3)C[C@H]2F)nc2ccccc21	none
COc1ccccc1Nc1cnc2ccc(-c3ccccc3OC)nn12	none
CN(C)C(=O)c1cc(-c2cnccc2Cl)c2cccn2n1	none
C=CCN1CCN(C(=O)C2(CCO)CC23CCOCC3)CC1 (stereo not given)	none
CN(C)C(=O)CCC(=O)N1CCN(Cc2ccccc2)CC(O)C1 (stereo not given)	none
CC(=O)N1CCC2(CC1)CN(C(=O)c1ccc(Cl)cc1)CCO2	none
COc1ccc(-c2onc(C)c2C(=O)N2CCC(Cc3ccc(F)cc3)CC2)cc1	none
Cc1cn2nc(C(=O)N3CCC(NC(=O)c4cccc(Cl)c4)CC3)cc2c(=O)[nH]1	none
Cc1ccccc1NC(=O)c1c(NC(=O)c2ccncc2)sc2c1CCC(C(C)(C)C)C2 (stereo not given)	Pf Dd2 growth 5.6µM
COc1ccc(-c2cn3c(n2)sc2cc(C(=O)Nc4ccc(C)c(Cl)c4)ccc23)cc1	Pf Dd2 growth 6.3µM
COc1cccc(NC(=O)[C@@H]2C[C@@H](c3cccc(C(F)(F)F)c3)N(C)C2)c1	none
CCCc1nc(-c2nc(C3CCOC3)no2)cs1 (stereo not given)	none
Cc1ccc(Cl)cc1N1CCN(C(=O)CCNS(=O)(=O)c2ccc3c(c2)CCN3C(=O)C2CC2)CC1	none
COCC(=O)NC[C@H]1CCN(Cc2ccc3c(c2)CCO3)C[C@H]1N(C)C	none
COc1cc(CNC(=O)c2nc3nc(-c4ccccc4)c(Cl)cc3n2C)cc(OC)c1	Pf Dd2 growth 8.9µM
COCCc1nn2c(=O)cc(COC(=O)c3ccc(C(C)(C)C)cc3)nc2s1	Pf Dd2 growth 14.1µM
C=CCNC(=O)[C@@H]1Cc2cn(CC=C)c3cccc(c23)[C@H](CC(C)C)N1	Pf Dd2 growth 14.1µM
CCc1noc([C@@H]2CC(F)(F)CN2C(=O)c2ccnn2C)n1	none
CCCOc1cc(C)c2c(c1C)C[C@H](C(C)C(=O)N1CCN(CCO)CC1)CC2 (stereo not given in full)	none
O=C(O)CCC(=O)N1Cc2ccccc2CC2(CCCN(Cc3ccncc3)C2)C1 (stereo not given)	none
COc1ccc(N2CCN(C(=O)CCS(=O)(=O)c3cc(Br)cc4c3N(C(=O)C3CC3)CC4)CC2)cc1	Pf Dd2 growth 5µM
COc1cccc(CCC(=O)N2CCC(Oc3ccc(-c4noc(C5CC5)n4)cc3)C2)c1 (stereo not given)	none
CCn1ccc(C(=O)N2CCCCCCNC(=O)[C@@H]3C[C@@H](c4nc(Cc5ccccc5)no4)C[C@@H]32)n1	none
CCC[C@@H]1CN(CCC(=O)NCc2cccc(Cl)c2)C[C@H]1C(=O)O	none
O=C(NC1CCCC1)NC1CCN(c2nc3ncccc3o2)CC1	none
C#CCN(C)Cc1nc(C2(O)CCN(C)CC2)cs1	none
O=C(NC1CCN(c2cc(-c3ccc(Cl)cc3)[nH]n2)C1)c1ccncc1 (stereo not given)	none
CC(=O)N1C[C@@H]2CCCN3CCC[C@@H]([C@H]23)[C@H]1CCCC(=O)N(C)C	none
CN(C)C(=O)CCC1CCN(S(=O)(=O)c2cccc(F)c2)CC1	none
Cc1cccc(-c2nc3c4ccccc4nc(NCc4ccc(F)cc4)n3n2)c1	none
CCc1nncn1C1CCN(C(=O)Nc2ccc(F)c(Cl)c2)C1 (stereo not given)	none
O=C(COc1ccc(F)cc1)N1CCC2(CC1)NC(=O)N(c1ccccc1Cl)N2	none
COc1cc(CNc2ccc3[nH]c(=O)[nH]c3c2)cc(Cl)c1OCc1ccccc1F	none
Cc1cccc(N2CCN(c3nc4ccccc4c4nc(-c5ccccc5)nn34)CC2)c1C	none
CN1CC(=O)N(C2CCCNC2)Cc2c1ncnc2N1CCC(N2CCOCC2)CC1 (stereo not given)	none
CCC(=O)N1CC(=O)N(CC)C2(CCOCC2)C1	none
O=C1NCC(=O)N2CCN(C3CCN(Cc4ccco4)CC3)CC12 (stereo not given)	none
Cc1ccc(Nc2nc3nonc3nc2Nc2cccc(C(F)(F)F)c2)cc1Cl	Pf Dd2 growth 1.12µM
COCCC(=O)N[C@H]1CC[C@]2(C)CC[C@@H]([C@H](C)C(=O)NCc3ccco3)[C@H](O)[C@H]2[C@@H]1C	none
COc1ccc(N2CC(C(=O)NCC(F)F)NC2=O)cc1 (stereo not given)	none
c1cncc(CN2CCOC[C@H]2c2ncc(-c3cccnc3)[nH]2)c1	none
CCC(C)NC(=O)c1sc2nc(C)c(C(=O)Nc3ccc(Cl)cc3)c(-c3ccc(Br)cc3)c2c1N (stereo not given)	none
CCN(Cc1ccccc1)C(=O)c1sc2nc3n(c(=O)c2c1C)CCCC3	none
O=C(COc1ccc(Cl)cc1)Nc1ccc(-c2nnc3n2CCCC3)cc1	none
C[C@H]1CCCN1C(=O)c1nnc(COc2cccc(C(F)(F)F)c2)n1-c1cccnc1	none
COCC(=O)N1CCc2nc(C)nc(-c3ccc(OC)cc3)c2C1	none
Cc1ncc(CO)c2c1Oc1nc(-c3ccccc3Cl)nc(SCc3ccccc3F)c1C2	Pf Dd2 growth 4.47µM
O=C(Nc1ccc2ncnc(N3CCCCC3)c2c1)c1cc(F)cc(F)c1	none
COCCCNC(=O)CSC1=Nc2ccccc2C2=NC(CCC(=O)NCc3ccccc3OC)C(=O)N12 (stereo not given)	none
